CBX7 inh: inhibitors of human CBX7 binding to H3K27me3 peptide | AlphaScreen His6-CBX7 / biotin-H3K27me3 peptide binding; active compounds read low | 1.1% of 66,000 active | O95931 | normalised signal (fraction of DMSO) (concentration not given with the values); in the data active = normalised signal below about 0.5
Target sequence (O95931 whole entry, looked up): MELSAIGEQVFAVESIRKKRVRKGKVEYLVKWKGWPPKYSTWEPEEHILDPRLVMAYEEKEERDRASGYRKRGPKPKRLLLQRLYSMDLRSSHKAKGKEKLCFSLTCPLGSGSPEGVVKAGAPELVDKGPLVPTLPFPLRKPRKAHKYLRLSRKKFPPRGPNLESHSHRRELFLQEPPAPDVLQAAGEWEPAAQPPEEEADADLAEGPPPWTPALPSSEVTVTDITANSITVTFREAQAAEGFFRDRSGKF
* = called active by the depositor; ! = not confirmed by another sample. Many of the other results were omitted from the sample, so hits are more common in it than they were.

SMILES	CBX7 inh
Cn1c(SCc2ccc(F)cc2)nnc1-c1c[nH]c2ccccc12	0.97
Cc1ccccc1-n1nc2c(c1NC(=O)c1cccc(F)c1)CSC2	1
COCc1cc(=O)[nH]c(Nc2nc(C)c3ccccc3n2)n1	1
O=C(NCc1cccs1)C1CC(=O)N(c2ccc(F)c(Cl)c2)C1 (stereo not drawn)	1
Cc1ccc(CN2C(=O)CCC2C(=O)NCc2cccs2)cc1 (stereo not drawn)	1.1
CCOC(=O)c1ccc(NC(=O)C2CCN(c3nnc(-n4cccc4)s3)CC2)cc1	0.99
CCOc1ccc(-c2nnc(Nc3cccc(O)c3)c3ccccc23)cc1	0.49*
Cc1ccccc1CS(=O)(=O)CC1Nc2ccc(C(=O)O)cc2NC1=O (stereo not drawn)	1
COc1cc2c(c(OC)c1)C(c1cc(OC)ccc1OC)CC(=O)N2 (stereo not drawn)	1.3
COc1ccc(-n2c(Cc3cc(=O)[nH]c(=O)[nH]3)nnc2SCc2cccc(Cl)c2)cc1	0.83
COc1ccc(N2CCN(C(c3cccs3)C(C)NS(=O)(=O)c3ccccc3)CC2)cc1 (stereo not drawn)	0.48*
O=S(=O)(c1ccc(Cl)cc1)N(CCCN1CCOCC1)Cc1cccs1	0.49*
O=C(Nc1cc(F)ccc1F)C1CCCN(S(=O)(=O)c2cccc3cccnc23)C1 (stereo not drawn)	0.89
COC(=O)c1c[nH]n2c(NC3CCCCCC3)c(-c3ccc(OC)cc3)nc12	0.34*
COc1cc2cc(C)nc(Cc3ccccc3)c2cc1OC	0.95
Clc1cccc(-n2cc(-c3ccccc3)c3c(NCc4cccnc4)ncnc32)c1	0.83
Cc1ccc(-c2n[nH]c(=O)c3ccccc23)cc1S(=O)(=O)NC(C)(C)CO	0.96
Cc1cc(C)n(-c2nc3ccccc3nc2Nc2ccc(C(C)C)cc2)n1	2.8
Cc1ccc(-n2cc(C(=O)Nc3c(F)cccc3F)c3ccccc3c2=O)cc1C	0.96
Cc1cc2ncn(CC(O)COC3CCCCC3)c2cc1C (stereo not drawn)	0.044*
CC1CCCCN1S(=O)(=O)c1ccc(C(=O)Nc2nc(-c3ccccn3)cs2)cc1 (stereo not drawn)	0.19*
COc1ccc(Cl)cc1NC1c2ccccc2C(=O)N1Cc1ccccc1 (stereo not drawn)	0.53
OC(COc1ccc(Br)cc1)Cn1cnc(-c2ccccc2)c1 (stereo not drawn)	1.1
CC(C)(C)c1nnc(NC(=O)c2cccc(Cl)c2)s1	1
Cc1ccc(C)c(NC(=O)Cn2cc(S(=O)(=O)c3ccccc3)c(=O)c3cc(Cl)ccc32)c1	0.84
SMILES	CBX7 inh
Cc1c(Br)cc2nc(-c3cccc(F)c3)c(-c3cccc(F)c3)nc2c1C	1.3
Cc1ccc2nc(C)cc(Nc3ccc(C(=O)O)cc3)c2c1	0.96
O=c1cc(Cc2nnc(SCc3cccc(Cl)c3)n2-c2ccc(F)cc2)[nH]c(=O)[nH]1	1.1
Cc1ccccc1NC(=O)C1c2ccccc2C(=O)N2CCc3ccccc3C12 (stereo not drawn)	0.97
COc1cccc(NC(=O)c2cnn(-c3ccc(F)cc3)c2C2CCNCC2)c1	1
COc1ccc(C(O)Cn2c(=N)n(CCCN(C)C)c3ccccc32)cc1 (stereo not drawn)	0.95
Cc1cc2ncn(CC(O)COCc3ccccc3)c2cc1C (stereo not drawn)	0.051*
COc1ccc(-c2csc(Nc3ccc4c(c3)OCO4)n2)cc1F	0.48*!
Cc1ccc2oc(-c3ccc(N4C(=O)c5cccnc5C4=O)cc3)nc2c1	0.95
CCOC(=O)c1cnc2c(C)cc(Cl)cc2c1Nc1ccc(OC)c(OC)c1	1
COc1cccc2ccc(/C=C/c3ccc(Br)cc3)nc12	1.4
COc1ccc(C2NC(C(=O)O)Cc3[nH]cnc32)cc1CSc1nc2ccccc2[nH]1 (stereo not drawn)	0.5*
COc1ccccc1NC(=O)CSc1nccn1-c1ccc(Cl)cc1	0.51
Cc1ccc(OCCOc2ccccc2-c2nc3sc4c(c3c(=O)[nH]2)CCCC4)cc1	1.1
CCOC(=O)c1cnc2c(C)cc(C)cc2c1Nc1ccc(N(C)C)cc1	0.33*
CCC(C)NC(=O)C1c2ccccc2C(=O)N1Cc1ccc(OC)cc1 (stereo not drawn)	1.1
O=C(NCCc1ccccc1)c1nnc(Cc2ccc(Cl)cc2)o1	1.1
O=C(NCc1ccccn1)c1ccc2c(c1)N(Cc1ccc(F)cc1)C(=O)c1ccccc1S2	1
CN(C1CCCCC1)S(=O)(=O)c1ccc(C(=O)Nc2nnc(C3CC3)o2)cc1	0.028*
CCn1c(C(=O)Nc2ccc(NC(C)=O)cc2)cc2sc(Cl)cc21	1
C=CCn1c(SCC(=O)Nc2cccc(Br)c2)nnc1-c1cccnc1	1.1
CSCC[C@@H](C(=O)Nc1ccc2c(c1)OCO2)N1Cc2ccccc2C1=O	0.62
CC(=O)Nc1ccc(Nc2nc(-c3sc(C)nc3C)cs2)cc1	0.86
CC1CCCC(C)N1CCNC(=O)c1ccc2c(c1)NC(=O)C(N1CCCCC1)S2 (stereo not drawn)	0.97
COc1ccc(S(=O)(=O)NCCc2c(C)[nH]c3ccc(Br)cc23)cc1C	0.57
Cc1oc(-c2ccc(Cl)cc2)nc1Cn1c(SCc2cccc(F)c2)nc2ccncc21	1
COc1ccc(-c2nc3sccn3c2Nc2ccc3c(c2)OCO3)cc1	0.47*
O=C1c2ccccc2C(=O)N1CC(O)COCc1ccccc1 (stereo not drawn)	1
CCCn1c(CNC(=O)c2ccc(OC)c(OC)c2)nc2ccccc21	0.96

Source: PubChem (Bradner/Qi Labs at DFCI)
